This is an account of results in PubChem BioAssay (EPA / NIEHS).

Inconclusive results are not listed. Calls of active or inactive are those of the source. How the source made its calls: active means hit-call score of the fitted dose curve at least 0.9, where 1 is the maximum; inconclusive means response in the unintended direction; inactive means score below 0.9.

human Caspase 10 (CASP10), CASP10 (gene 843), sequence (Q92851 whole entry, looked up): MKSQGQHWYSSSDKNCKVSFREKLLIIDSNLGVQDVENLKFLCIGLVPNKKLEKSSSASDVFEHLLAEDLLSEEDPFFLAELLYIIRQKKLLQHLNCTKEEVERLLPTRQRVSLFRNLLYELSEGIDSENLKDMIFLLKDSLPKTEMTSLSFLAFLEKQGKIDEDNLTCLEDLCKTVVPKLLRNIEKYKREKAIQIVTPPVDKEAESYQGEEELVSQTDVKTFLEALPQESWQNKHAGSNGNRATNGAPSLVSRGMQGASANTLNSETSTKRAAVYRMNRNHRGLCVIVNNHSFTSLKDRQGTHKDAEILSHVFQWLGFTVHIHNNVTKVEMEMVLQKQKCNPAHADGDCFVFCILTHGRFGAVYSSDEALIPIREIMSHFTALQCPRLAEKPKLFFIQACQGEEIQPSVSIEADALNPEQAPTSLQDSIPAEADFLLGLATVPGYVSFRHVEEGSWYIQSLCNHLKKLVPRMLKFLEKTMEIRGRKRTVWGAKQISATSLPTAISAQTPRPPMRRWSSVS

This assay addresses human Caspase 10 (CASP10), CASP10 (gene 843) (UniProt Q92851). Description: NVS_ENZ_hCASP10: NovaScreen (NVS) Enzymatic Assay for human Caspase 10 (CASP10) (AID 2283133). On the procedure:
NVS_ENZ_hCASP10 is a biochemical, single-readout assay that uses extracted gene-proteins from E. coli in a cell-free assay. Measurements were taken 1 hour after chemical dosing in a 96-well plate.NVS_ENZ_hCASP10 is one of one assay component(s) measured or calculated from the NVS_ENZ_hCASP10 assay. It is designed to make measurements of enzyme activity, a form of enzyme reporter, as detected with fluorescence intensity signals by Fluorescence technology.Data from the assay component NVS_ENZ_hCASP10 was analyzed into 1 assay endpoint. This assay endpoint, NVS_ENZ_hCASP10, was analyzed in the positive analysis fitting direction relative to DMSO as the negative control and baseline of activity. Using a type of enzyme reporter, loss-of-signal activity can be used to understand changes in the enzymatic activity as they relate to the gene CASP10. Furthermore, this assay endpoint can be referred to as a primary readout, because this assay has produced multiple assay endpoints where this one serves a enzymatic activity function. To generalize the intended target to other relatable targets, this assay endpoint is annotated to the protease intended target family, where the subfamily is cysteine protease.
Binding assays used specific radioligands (tritiated, iodinated) with non-radioactive competitive displacement ligands in agonist or antagonist protocols (as indicated) and various reference compounds and inhibitors to titrate specific binding to receptors and transporters. Most enzyme assays (CYPs, kinases, phosphatases, proteases, HDACs) used recombinant protein and specific substrates (fluorescence mostly, some colorimetric and radioactive) and inhibitors, followed by a biochemical separation of substrate and product. All assays for the biochemical HTS were initially run in duplicate at a single concentration (10 uM for CYP450 assays and 25 uM for all others). Assay-chemical combinations meeting a pre-defined threshold (e.g., 30% inhibition and other criteria defined below) were then run in singleton concentration-response format with maximum concentration of 20 uM for CYPs and 50 uM for all others. Each assay was run with positive and negative controls, and concurrent controls on every plate. The follow-up (secondary) screen tested active chemical-pairs in concentration series, as well as a few additional assays not tested in the primary screen, some selected negative inactives, and several cases re-run in the concentration series for confirmatory purposes.
Consider `CN1C(=O)CC[C@H]1c1cccnc1`, for which the molecule was called inactive. `CN1C(=O)N(c2ccccc2Br)Cc2cnc(Nc3ccc4c(c3)OCC(CO)O4)nc21` (stereo not given): the result was inactive.

In the case of `S=C(S)NCCNC(=S)S.[Mn+2].[S-]C([S-])=NCCN=C([S-])[S-].[Zn+2]`, the molecule was called inactive. Regarding `COc1ccc2c(c1)c(CC(=O)O)c(C)n2C(=O)c1ccc(Cl)cc1`, the molecule was called inactive. Consider `O=C1CCC(C2CCCCC2)CC1`, for which the result was inactive. Same read-out and setting: then `CCCCCCCCCCCCCCOS(=O)(=O)O`, with “inactive”. Turning to `O=C(O)c1[nH]n(-c2ccc(S(=O)(=O)O)cc2)c(=O)c1N=Nc1ccc(S(=O)(=O)O)cc1`, the outcome was inactive. As to `Cc1oc(-c2ccccc2)nc1CCOc1ccc(C[C@H](Nc2ccccc2C(=O)c2ccccc2)C(=O)O)cc1`, the outcome was inactive. In the case of `CCCCCCCCCCCCCCCCOS(=O)(=O)O`, the result was inactive.

Turning to `CN(C)c1ccc(C(=C2C=CC(=[N+](C)C)C=C2)c2ccc(N(C)C)cc2)cc1`, the result was inactive.

In the case of `Oc1cc2ccccc2c2ccccc12`, the AC50 was 11.1 µM (active).

For the molecule `Cc1c2ccccc2c(C)c2c1ccc1ccccc12`, the result was inactive. With `C[Si]1(C)O[Si](C)(C)O[Si](C)(C)O[Si](C)(C)O1`, the molecule was called inactive. `CCN(Cc1cccc(S(=O)(=O)O)c1)c1ccc(C(=C2C=CC(=[N+](CC)Cc3cccc(S(=O)(=O)O)c3)C=C2)c2ccccc2S(=O)(=O)[O-])cc1`: the outcome was inactive.

As to `O=C(O)CCCCC(=O)O`, the AC50 is 11.4 µM (active).
